Source: PubChem (National Center for Advancing Translational Sciences (NCATS))
Rows were chosen to be rich in hits. Some 15% of all compounds tested hit in one or more screens of this group.
TDP1 cell noCPT = qHTS for Inhibitors of human tyrosyl-DNA phosphodiesterase 1 (TDP1): qHTS in cells in absence of CPT. DT40 Tdp1-/- hTDP1 cells, no CPT, ATP luminescence, 48 h. Potency, µM (series often up to 46.2 µM), for the others: at the highest dose activity change, negative = growth inhibition, actives largely listed as inhibitors. 15% of 420,000 active. AID 686978, 2013; note: nearly all actives have a fitted effect of over 55% in size
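Readout: luminescence from CellTiter-Glo after 30 min in the dark at RT. Cells: DT40 Tdp1-/- with stable hTDP1, 400/well. Exposure: compounds alone, ≥48 hr, 37 °C.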
RORg inh = inhibitors of mouse ROR gamma transcriptional activity | P51450 | Drosophila S2 Gal4-RORgamma UAS-luciferase reporter, 20 h | Potency, µM (top dose mostly 53.6 µM), inactives show top-dose activity change, negative = inhibition, most hits filed as inhibitors | 5.4% of 310,000 active | AID 2551; note: nearly all actives have a fitted effect of over 60% in size
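Drosophila Schneider cells stably carrying a metallothionein-driven Gal4 DBD–ROR gamma fusion and a UAS-Photinus luciferase reporter were exposed to compound for 1 hr, then induced with copper sulfate (700 uM final) for 20 hr at ambient temperature before luminescence reading.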
ALOX12 inh = blocks human arachidonate 12S-lipoxygenase; P18054; purified 12hLO, xylenol orange hydroperoxide absorbance; Potency, µM (titrated, usually from 108 µM), for inactives: at the top dose activity change, negative = inhibition, usual class: inhibitors; 1.1% of 580,000 active; AID 1671190
Target sequence (P18054 whole entry, looked up): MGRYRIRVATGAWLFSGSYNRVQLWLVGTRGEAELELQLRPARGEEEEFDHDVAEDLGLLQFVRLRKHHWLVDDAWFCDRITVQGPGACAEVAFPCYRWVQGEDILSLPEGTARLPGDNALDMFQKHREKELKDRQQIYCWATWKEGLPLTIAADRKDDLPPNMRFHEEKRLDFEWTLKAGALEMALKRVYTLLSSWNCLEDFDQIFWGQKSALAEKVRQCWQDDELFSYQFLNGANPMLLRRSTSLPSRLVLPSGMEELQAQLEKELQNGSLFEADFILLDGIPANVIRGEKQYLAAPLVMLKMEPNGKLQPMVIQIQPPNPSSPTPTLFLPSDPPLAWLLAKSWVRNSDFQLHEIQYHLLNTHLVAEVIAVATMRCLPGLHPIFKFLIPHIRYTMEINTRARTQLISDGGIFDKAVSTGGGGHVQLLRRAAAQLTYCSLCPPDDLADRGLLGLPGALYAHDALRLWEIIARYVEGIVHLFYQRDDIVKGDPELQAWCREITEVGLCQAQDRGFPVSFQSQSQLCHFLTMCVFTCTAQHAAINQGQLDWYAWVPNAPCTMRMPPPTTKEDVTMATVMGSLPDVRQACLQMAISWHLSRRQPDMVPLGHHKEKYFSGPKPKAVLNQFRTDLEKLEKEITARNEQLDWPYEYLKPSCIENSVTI
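Hydroperoxide product was detected by ferrous iron/xylenol orange as the 573 to 405 nm absorbance ratio. Arachidonic acid at 40 uM (final) was turned over for 30 min at room temperature by 150 nM human 12hLO, pH 7.0 Hepes buffer, after 15 min compound preincubation.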
ELG1 DNA repair = ELG1-dependent DNA repair inhibition; AID 504467; Potency, µM (top dose mostly 46.1 µM), for the others: at the top dose activity change, negative = inhibition, actives largely listed as inhibitors; HEK293T ELG1-luciferase reporter, luminescence, 16 h; DNA damage induced by 5-fluorouridine; 2.3% of 330,000 active; note: nearly all actives have a fitted effect of over 55% in size
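Luminescence from the luciferase reporter, measured 30 min after ONE-Glo reagent at room temperature, was the read-out. Beforehand, 2,000 cells per well were exposed for 16 hr at 37 °C to 5-fluorouridine together with compound or vehicle.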
DT40 TDP1 CPT = growth inhibition of DT40 Tdp1-/-;hTDP1 cells with camptothecin (screen for TDP1 inhibitors); AID 686979; 12% of 420,000 active; chicken DT40 Tdp1-/-;hTDP1 cells + 20 nM CPT, ATP luminescence, 48 h; Potency, µM (series often up to 46.2 µM), for inactives: at the highest dose activity change, negative = growth inhibition, most hits filed as inhibitors; note: nearly all actives have a fitted effect of over 55% in size
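Chicken DT40 Tdp1-/- cells complemented with human TDP1, 400 cells/well, exposed to compounds plus 20 nM camptothecin for at least 48 h at 37 C; viability read as ATP content by CellTiter-Glo luminescence.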
VP16 counter = counter-screen for ROR gamma inhibitors: Gal4-VP16 reporter | Drosophila S2 Gal4-VP16 UAS-luciferase, luminescence, 20 h | Potency, µM (doses to about 53.6 µM), inactives show at the top dose activity, negative = inhibition, usual class: inhibitors | 3.5% of 310,000 active;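 note: Gal4-VP16 expression switched on by copper sulfate through the metallothionein promoter; nearly all actives have a fitted effect of over 50% in size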
Active calls of the source: *; u = inconclusive; x = not tested or not shown; [ ] = remark or other dose. Calls come from the whole dose curve; as a rule, active = well fitted curve in the direction sought with a large enough effect; inconclusive = small, poorly fitted or top-dose-only effect, or another doubt; inactive = no such curve, though single readings can be large; an effect the other way counts as inactive or inconclusive. % is set by controls: 0 for no effect and ±100 for the full control effect; potency is the fitted concentration of half-maximal effect.

SMILES | TDP1 cell noCPT | RORg inh | ALOX12 inh | ELG1 DNA repair | DT40 TDP1 CPT | VP16 counter
O=c1c2ccccc2nc(Cc2ccccc2)n1-c1ccccc1 | 14.6µM* | 33.1% | -0.1% | u | u | 26.2%
CC1(O)CCC2C3CCC4=CC(=O)CC[C@]4(C)C3CC[C@@]21C (stereo partly specified) | x | x | 34.1% | x | x | x
COC(=O)C1=C(c2ccccc2)C[C@@H]2CC[C@H]1N2C(=O)NCc1ccccc1 | -25.1% | x | 18.0% | x | 0.1% | x
CCOP(=O)(OCC)C1(O)C(=O)Nc2ccccc21 (stereo unspecified) | -12.4% | 1.6% | 13.9% | 11.1% | -3.9% | u
O=C(NC1CCCCC1)N1C[C@@H]2C[C@H](C1)c1ccc(C3CCCCC3)c(=O)n1C2 | x | x | -30.9%[176 µM] | x | x | x
COc1ccc(CCn2c(O)c(/C=N/N3CCOCC3)c(=O)[nH]c2=O)cc1OC | -26.6% | -1.8% | 0.0% | 18.3µM* | 6.6% | -1.3%
Cc1c(O)c(O)cc2c1CC=C1[C@]3(C)CC[C@]4(C)CC[C@@](C)(C(=O)O)CC4[C@]3(C)CC[C@]12C (stereo partly specified) | 4.11µM* | u | x | x | 7.31µM* | 12.6µM*
COc1cc(/C=C/c2nc3ccccc3c(=O)n2-c2cccc(O)c2)ccc1O | 18.4µM* | -4.7% | -0.4% | u | u | -2.7%
CN(C)[C@@H]1CN(C(=O)Cc2cccnc2)CCC1(O)c1ccccc1 (stereo partly specified) | x | x | 11.6% | x | x | x
Cc1ccccc1N1C(=O)NC(=O)/C(=C\c2cc(Br)c(N3CCOCC3)o2)C1=O | 7.31µM* | -19.0% | -27.6% | 9.7% | 4.11µM* | -19.0%
Cc1ccc(NC(=O)NCc2ccc3c(c2)CCN3C(=O)c2ccccc2)c(Cl)c1 | 23.1µM* | x | u | x | u | x
Cn1c(O)c(C(=Nc2ccccc2)SCc2ccc(Cl)cc2)c(=O)n(C)c1=O | 3.26µM* | u | 15.8µM* | u | 4.61µM* | -6.8%
CC(=O)O[C@H]1CC[C@H]2[C@@H]3CCC4=CC(=O)CCC4=C3C=C[C@]12C | -105.0% | -15.9% | x | x | u | 4.0%
CCOC(=O)c1c(C)n(Cc2ccccc2)c2ccc(OC)cc12 | x | x | 12.4% | x | x | x
C#CCNC1CCCCC1 | x | x | -5.6% | x | x | x
CCCCCn1c(=O)c(C(=O)Nc2cccc(C)c2)c(O)c2ccccc21 | 4.61µM* | -0.5%[1.91 µM] | 15.3% | 14.3% | -10.1% | 3.5%
COc1cccc(C(=O)N2CCC3(CC2)c2nccn2-c2ccccc2CN3C)c1OC | x | x | 41.9% | x | x | x
Cn1nc(C(=O)N[C@@H]2COCC[C@@H]2OCc2cscn2)c2ccccc21 | x | x | 19.1% | x | x | x
O=C(NCc1ccco1)[C@H]1CN2CC[C@H]1C[C@@H]2Cn1cc(CCO)nn1 | x | x | 2.4%[176 µM] | x | x | x
COc1ccc(-c2nc3ccc(C(=O)N4CCC5(CC4)OCCO5)cc3nc2-c2ccc(OC)cc2)cc1 | u | 27.4% | -29.5% | 16.4µM* | u | 0.4%
O=C1NCCCCCN[C@H]2CCC[C@@H]12 | x | x | 47.0% | x | x | x
O=c1oc2ccccc2c(O)c1[C@H]1c2ccc(O)cc2Oc2c1c(=O)oc1ccccc21 | 23.1µM* | -24.5% | u | u | u | 2.1%
COc1ccc2c(c1)c(CCN)c(C)n2Cc1ccccc1 | 20.6µM* | -33.6% | -11.7% | 0.0% | u | -19.8%
CC[C@@]1(O)CC(O)c2c(cc3c(c2O)C(=O)c2c(O)ccc(O)c2C3=O)C1C(=O)OC (stereo partly specified) | -16.4% | u | x | x | -20.0% | 20.1%
CCOC(=O)[C@]12Cc3cc(OC)ccc3[C@H]1N(C(C)C)C(=O)c1cc(OC)ccc12 | 18.4µM* | x | u | x | 20.6µM* | x
SMILES | TDP1 cell noCPT | RORg inh | ALOX12 inh | ELG1 DNA repair | DT40 TDP1 CPT | VP16 counter
CC1CC(C)C(=O)[C@H](C(O)CC2CC(=O)NC(=O)C2)C1 (stereo partly specified) | 0.0731µM* | 0.316µM* | x | x | 0.291µM* | 2.3%
COc1ccccc1CNCCc1cccc(Cl)c1 | 14.6µM* | x | -21.8% | x | 18.4µM* | x
COc1cc(OC)c(OC)cc1CNCCc1ccc(F)cc1 | 11.6µM* | -1.0% | u | -6.1% | u | -6.7%
COC(=O)C1=C(c2cccc(OCc3ccccc3)c2)C[C@@H]2CC[C@H]1N2C(=O)NCCCc1ccccc1 | u | x | -6.9% | u | u | x
c1ccc(SSc2ccccc2)cc1 | 11.6µM* | -26.9% | 33.3% | -0.3% | 11.6µM* | -20.8%
C[C@]12CCC3C(CC[C@H]4C[C@H](OC(=O)c5cccnc5)CC[C@]34C)C1CCC2=O (stereo partly specified) | 23.1µM* | x | u | u | u | x
CC(C)(C)c1ccc(C(=O)Nc2ccc3nc(SCC(=O)N4CCCC4)sc3c2)cc1 | 4.11µM* | x | 0.0% | x | 8.2µM* | x
Cc1ccsc1C(=O)C1CCCN(Cc2ccccc2O)C1 (stereo unspecified) | u | 4.4% | -12.5% | -8.6% | -21.4% | 4.3%
Cc1ccc(C(=O)NC(=S)NNS(=O)(=O)c2ccc(C)cc2)cc1 | 5.1% | 5.62µM* | u | 3.6% | -20.4% | u
Nc1c(C(=O)NCCc2ccccc2)c2nc3ccccc3nc2n1CCN1CCOCC1 | 16.4µM* | 2.1% | -14.1% | u | 20.6µM* | -23.3%
CN1[C@@H]2CC[C@H]1CC(OC1c3ccccc3CCc3ccccc31)C2 (stereo partly specified) | 2.59µM* | 13.5%[16.9 µM] | -10.7% | -19.8% | 8.2µM* | 7.7%[17 µM]
COc1ccccc1CN1CCN(C(=O)COc2ccc3ccccc3c2)CC1 | -15.5% | 6.8% | u | 1.1% | u | -5.7%
O=[N+]([O-])c1cccc2cccnc12 | x | x | 7.7% | x | x | x
